# According to publication PMC11062922 (Nature Chemical Biology, 2023):
# Like-named read-outs stand apart in the source and are kept apart here.
# How the values were obtained:
# Design in all cases: species or system human, MV4-11 + K-562 + COLO205 + SK-N-BE2 + OVCAR-8
# ACVR1 = settings: read-out: apparent Kd, n = 1
# ACVR2B = settings: read-out: apparent Kd, n = 1
# BMPR1A = settings: read-out: apparent Kd; compound concentrations:100 nM and 1000 nM (sheet 'Samples'); n = 1
# CDK6 = settings: read-out: apparent Kd; compound concentrations:100 nM and 1000 nM (sheet 'Samples'); n = 1
# MAP2K2 = settings: read-out: apparent Kd; compound concentrations:100 nM and 1000 nM (sheet 'Samples'); n = 1
# MAP2K5 = settings: read-out: apparent Kd; compound concentrations:100 nM and 1000 nM (sheet 'Samples'); n = 1
# NNT = settings: read-out: apparent Kd; compound concentrations:100 nM and 1000 nM (sheet 'Samples'); n = 1
# NQO1 = settings: read-out: apparent Kd; compound concentrations:100 nM and 1000 nM (sheet 'Samples'); n = 1
# PDGFRB = settings: read-out: apparent Kd, n = 1
# PRKCI = settings: read-out: apparent Kd; compound concentrations:100 nM and 1000 nM (sheet 'Samples'); n = 1
# PRKCZ = settings: read-out: apparent Kd; compound concentrations:100 nM and 1000 nM (sheet 'Samples'); n = 1
# PTK6 = settings: read-out: apparent Kd; compound concentrations:100 nM and 1000 nM (sheet 'Samples'); n = 1
# RIOK2 = settings: read-out: apparent Kd; compound concentrations:100 nM and 1000 nM (sheet 'Samples'); n = 1
# RIPK2 = settings: read-out: apparent Kd, n = 1
# TESK2 = settings: read-out: apparent Kd; compound concentrations:100 nM and 1000 nM (sheet 'Samples'); n = 1
# TNIK = settings: read-out: apparent Kd; compound concentrations:100 nM and 1000 nM (sheet 'Samples'); n = 1
# TP53RK = settings: read-out: apparent Kd; compound concentrations:100 nM and 1000 nM (sheet 'Samples'); n = 1
# ACVR1B = settings: read-out: apparent Kd; compound concentrations:100 nM and 1000 nM (sheet 'Samples'); n = 1
# GAK = settings: read-out: apparent Kd, n = 1
# NQO2 = settings: read-out: apparent Kd; compound concentrations:100 nM and 1000 nM (sheet 'Samples'); n = 1
# PRKD2 = settings: read-out: apparent Kd; compound concentrations:100 nM and 1000 nM (sheet 'Samples'); n = 1
# PRKD3 = settings: read-out: apparent Kd; compound concentrations:100 nM and 1000 nM (sheet 'Samples'); n = 1
# TGFBR1 = settings: read-out: apparent Kd; compound concentrations:100 nM and 1000 nM (sheet 'Samples'); n = 1
# TGFBR2 = settings: read-out: apparent Kd; compound concentrations:100 nM and 1000 nM (sheet 'Samples'); n = 1
# ZAK = settings: read-out: apparent Kd; compound concentrations:100 nM and 1000 nM (sheet 'Samples'); n = 1
# DDR2 = settings: read-out: apparent Kd; compound concentrations: 100 nM and 1000 nM (sheet 'Samples'), CATDS: 0.13771295119314; n = 1
# PIK3CD = settings: read-out: apparent Kd; compound concentrations: 100 nM and 1000 nM (sheet 'Samples'), CATDS: 0.471997589985167; n = 1
# ADCK3 = settings: read-out: apparent Kd; compound concentrations: 100 nM and 1000 nM (sheet 'Samples'), CATDS: 4.2636301284937402E-2; n = 1
# AKT2 = settings: read-out: apparent Kd; compound concentrations: 100 nM and 1000 nM (sheet 'Samples'), CATDS: 3.8315298656597697E-2; n = 1
# CDC42BPB = settings: read-out: apparent Kd; compound concentrations: 100 nM and 1000 nM (sheet 'Samples'), CATDS: 4.17361912468606E-2; n = 1
# CDC42BPG = settings: read-out: apparent Kd; compound concentrations: 100 nM and 1000 nM (sheet 'Samples'), CATDS: 4.6703461081502903E-2; n = 1
# CDK13 = settings: read-out: apparent Kd; compound concentrations: 100 nM and 1000 nM (sheet 'Samples'), CATDS: 3.8824736575062302E-2; n = 1
# CDKL5 = settings: read-out: apparent Kd; compound concentrations: 100 nM and 1000 nM (sheet 'Samples'), CATDS: 4.2225060915193902E-2; n = 1
# CIT = settings: read-out: apparent Kd; compound concentrations: 100 nM and 1000 nM (sheet 'Samples'), CATDS: 9.7052908053400402E-2; n = 1
# CSNK1A1 = settings: read-out: apparent Kd; compound concentrations: 100 nM and 1000 nM (sheet 'Samples'), CATDS: 4.3314802328408702E-2; n = 1
# CSNK1D = settings: read-out: apparent Kd; compound concentrations: 100 nM and 1000 nM (sheet 'Samples'), CATDS: 5.2512295854069302E-2; n = 1
# CSNK1E = settings: read-out: apparent Kd; compound concentrations: 100 nM and 1000 nM (sheet 'Samples'), CATDS: 4.5718432207302401E-2; n = 1
# MAP3K12 = settings: read-out: apparent Kd; compound concentrations: 100 nM and 1000 nM (sheet 'Samples'), CATDS: 4.3727049359112501E-2; n = 1
# MAP3K4 = settings: read-out: apparent Kd; compound concentrations: 100 nM and 1000 nM (sheet 'Samples'), CATDS: 4.0498159279946502E-2; n = 1
# MTOR = settings: read-out: apparent Kd; compound concentrations: 100 nM and 1000 nM (sheet 'Samples'), CATDS: 6.6094429766625107E-2; n = 1
# PIK3CA = settings: read-out: apparent Kd; compound concentrations: 100 nM and 1000 nM (sheet 'Samples'), CATDS: 0.16597567422928799; n = 1
# PRKCD = settings: read-out: apparent Kd; compound concentrations: 100 nM and 1000 nM (sheet 'Samples'), CATDS: 3.8004287822733102E-2; n = 1
# ROCK1 = settings: read-out: apparent Kd; compound concentrations: 100 nM and 1000 nM (sheet 'Samples'), CATDS: 9.5371648246972293E-2; n = 1
# ROCK2 = settings: read-out: apparent Kd; compound concentrations: 100 nM and 1000 nM (sheet 'Samples'), CATDS: 9.3527332019104195E-2; n = 1
# TESK1 = settings: read-out: apparent Kd; compound concentrations: 100 nM and 1000 nM (sheet 'Samples'), CATDS: 4.6585684962704203E-2; n = 1
# [1] = compound concentrations:100 nM and 1000 nM (sheet 'Samples')
smiles,measurement,setting,value
Cc1cc(O)cc(C)c1/C=C/c1cncc(C(N)=O)c1 [GW435821X_KCGS],potency estimated from few doses,ACVR1; [1],107 nM
same,potency estimated from few doses,ACVR2B; [1],26.5 nM
same,potency estimated from few doses,BMPR1A,1200 nM
same,potency estimated from few doses,CDK6,120 nM
same,potency estimated from few doses,MAP2K2,179 nM
same,potency estimated from few doses,MAP2K5,2600 nM
same,potency estimated from few doses,NNT,2010 nM
same,potency estimated from few doses,NQO1,1150 nM
same,potency estimated from few doses,PDGFRB; [1],1570 nM
same,potency estimated from few doses,PRKCI,2300 nM
same,potency estimated from few doses,PRKCZ,1470 nM
same,potency estimated from few doses,PTK6,1460 nM
same,potency estimated from few doses,RIOK2,2280 nM
same,potency estimated from few doses,RIPK2; [1],96.7 nM
same,potency estimated from few doses,TESK2,1250 nM
same,potency estimated from few doses,TNIK,2400 nM
same,potency estimated from few doses,TP53RK,1440 nM
c1ccc(-c2n[nH]cc2-c2ccnc(-c3ccc(OCCN4CCOCC4)cc3)c2)nc1 [GW695874X],potency estimated from few doses,ACVR1B,51.4 nM
same,potency estimated from few doses,GAK; [1],432 nM
same,potency estimated from few doses,NQO2,256 nM
same,potency estimated from few doses,PRKD2,648 nM
same,potency estimated from few doses,PRKD3,1460 nM
same,potency estimated from few doses,RIPK2; [1],774 nM
same,potency estimated from few doses,TGFBR1,27.7 nM
same,potency estimated from few doses,TGFBR2,758 nM
same,potency estimated from few doses,TNIK,1170 nM
same,potency estimated from few doses,ZAK,2090 nM
COC(=O)c1cncc(/C=C/c2c(C)cc(O)cc2C)c1 [GW406731X],potency estimated from few doses,"ACVR1; compound concentrations: 100 nM and 1000 nM (sheet 'Samples'), CATDS: 0.26070115141914502",403 nM
same,potency estimated from few doses,DDR2,2520 nM
same,potency estimated from few doses,"PDGFRB; compound concentrations: 100 nM and 1000 nM (sheet 'Samples'), CATDS: 0.14028775258346299",2330 nM
same,potency estimated from few doses,PIK3CD,143 nM
same,potency estimated from few doses,"RIPK2; compound concentrations: 100 nM and 1000 nM (sheet 'Samples'), CATDS: 0.21478363135213999",621 nM
Cl.Cl.NCC(NC(=O)c1cc(-c2cccnc2)c(-c2ccnc3[nH]ccc23)s1)c1ccccc1.NCC(NC(=O)c1cc(-c2cccnc2)c(-c2ccnc3[nH]ccc23)s1)c1ccccc1 (stereo not shown) [GSK1323434A],potency estimated from few doses,"ACVR2B; compound concentrations: 100 nM and 1000 nM (sheet 'Samples'), CATDS: 4.2186627256430298E-2",1740 nM
same,potency estimated from few doses,ADCK3,1690 nM
same,potency estimated from few doses,AKT2,2290 nM
same,potency estimated from few doses,CDC42BPB,1790 nM
same,potency estimated from few doses,CDC42BPG,1340 nM
same,potency estimated from few doses,CDK13,2200 nM
same,potency estimated from few doses,CDKL5,1730 nM
same,potency estimated from few doses,CIT,344 nM
same,potency estimated from few doses,CSNK1A1,1620 nM
same,potency estimated from few doses,CSNK1D,1030 nM
same,potency estimated from few doses,CSNK1E,1410 nM
same,potency estimated from few doses,"GAK; compound concentrations: 100 nM and 1000 nM (sheet 'Samples'), CATDS: 5.0119839441511702E-2",1140 nM
same,potency estimated from few doses,MAP3K12,1580 nM
same,potency estimated from few doses,MAP3K4,1940 nM
same,potency estimated from few doses,MTOR,653 nM
same,potency estimated from few doses,PIK3CA,161 nM
same,potency estimated from few doses,PRKCD,2350 nM
same,potency estimated from few doses,ROCK1,354 nM
same,potency estimated from few doses,ROCK2,364 nM
same,potency estimated from few doses,TESK1,1350 nM
